D1 PAM – Potentiators of Human D1 Dopamine Receptor: qHTS. HEK293 TREx D1 cells, calcium flux, dopamine EC20 potentiation. potentiation, % at 10 µM. 360,000 tested, 0.036% active. AID 504651, 2011; in the data active means potentiation above about 30%; further: 0% is about no effect
D1 antagonist – Antagonist of Human D 1 Dopamine Receptor: qHTS. D(1A) dopamine receptor (Homo sapiens), P21728. HEK293 TREx D1 cells, calcium flux, dopamine EC80; stronger effect = lower value. activity change, negative = inhibition, % at 10 µM. 360,000 tested, 3.2% active. AID 504652, 2011; in the data active means activity change below about -30%; further: on the % scale 0 is the no-effect control and ±100 the full control effect
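Allosteric or orthosteric antagonism assessed as attenuation of the calcium response to EC80 dopamine, added 180 s after compound, in induced HEK293 Trex D1 cells loaded with no-wash calcium dye.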
TRHR ag – qHTS for Small Molecule Agonists and Allosteric Enhancers of Human TRH Receptor: Primary Screen for Agonists. TRHR cells, calcium flux fluo-8, FDSS agonist mode. activation, % at 2 µM. 360,000 tested, 0.18% active; further: 0% is about no effect
Target sequence (P34981 whole entry, looked up): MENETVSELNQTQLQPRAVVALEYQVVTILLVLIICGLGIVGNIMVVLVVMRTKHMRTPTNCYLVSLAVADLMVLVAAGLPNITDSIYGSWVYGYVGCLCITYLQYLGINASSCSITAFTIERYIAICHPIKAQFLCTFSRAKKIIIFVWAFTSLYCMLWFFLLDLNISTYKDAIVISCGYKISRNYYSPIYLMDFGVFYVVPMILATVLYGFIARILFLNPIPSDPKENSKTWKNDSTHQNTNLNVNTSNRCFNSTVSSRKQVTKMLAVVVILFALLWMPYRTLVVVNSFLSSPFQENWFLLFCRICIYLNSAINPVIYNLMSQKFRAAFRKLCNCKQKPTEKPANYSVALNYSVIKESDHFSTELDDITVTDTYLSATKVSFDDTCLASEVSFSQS
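Agonist-mode FDSS calcium read (Ex 480/Em 530, 1 s cycles) in 1536-well TRHR cells with fluo-8 dye, after 10-cycle baseline and 23 nL compound addition; TRH at EC20 (10 nM final) added afterwards for the enhancer phase.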
TRHR PAM – qHTS for Small Molecule Agonists and Allosteric Enhancers of Human TRH Receptor: Primary Screen for Enhancers; enhancement, % at 2 µM; Thyrotropin-releasing hormone receptor (Homo sapiens), P34981; TRHR cells, fluo-8 calcium fluorescence, EC20 TRH enhancement; 360,000 tested, 0.66% active; AID 493056, 2011; in the data active means enhancement above about 30%; further: 0% is about no effect
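TRHR-expressing cells loaded with fluo-8 calcium dye were read kinetically (ex 480/em 530) during compound addition, then stimulated with an EC20 of TRH (10 nM final). Enhancement of the Gq-mediated intracellular calcium response was scored.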
D1 agonist – Allosteric Agonists of the Human D1 Dopamine Receptor: qHTS | D(1A) dopamine receptor (Homo sapiens), P21728 | HEK293 T-REx D1 cells, calcium flux, agonist mode | activation, % at 2 µM | 360,000 tested, 1% active | AID 504660, 2011; further: 0% is about no effect
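Inducible HEK293 T-REx D1 cells, force-coupled to calcium signalling, were plated at 4000 cells/well with tetracycline and held overnight at 30 C. After no-wash calcium dye loading, compound-evoked calcium rise over 180 s flagged agonists.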
* hit, by the source's call; ! = a repeat was not active. This is a sample that favours compounds with a hit; in the whole collection about 4.6% have one here. Unless noted, no stated cut-off is given here; in the data, active means activation above about 30%; inactive means the rest.

For O=C(C1=C[C@@H](c2ccccc2)C[C@@H](OCCCCO)O1)N1CCOCC1 the results were D1 PAM -3, D1 antagonist -37*, TRHR ag 0, TRHR PAM 2 and D1 agonist -5.
Screening COC(=O)CC(=O)Cc1nc(N)nc(Nc2ccc(C)c(C)c2)n1 returned D1 PAM -9, D1 antagonist -50*, TRHR ag -2, TRHR PAM -6 and D1 agonist 1.
Nc1ccn(CC(=O)N[C@H](CO)Cc2c[nH]c3ccccc23)c(=O)n1 was read as D1 PAM -4, D1 antagonist -34*, TRHR ag 0, TRHR PAM -1 and D1 agonist 1.
`CC1(C)O[C@@H]2[C@H](O1)[C@@H](CO)O[C@H]2n1ccc(=O)[nH]c1=O` gave D1 PAM -2, D1 antagonist 8, TRHR ag 0, TRHR PAM 1 and D1 agonist -1.
For CCN(CC)S(=O)(=O)c1ccc(NC(=O)Nc2cccc(C(F)(F)F)c2)cc1 the results were D1 PAM -1, D1 antagonist -32*, TRHR ag 2, TRHR PAM -2 and D1 agonist 16.
For CCOC(=O)c1c(C)[nH]c(C)c1S(=O)(=O)N1CCN(c2ccc(Cl)cc2)CC1 the results were D1 PAM 2, D1 antagonist -14, TRHR ag 0, TRHR PAM -2 and D1 agonist 8.
Screening Cc1c(C#N)c(=O)c(-[n+]2ccccc2)c([S-])n1-c1ccc(Cl)cc1 returned D1 PAM -1, D1 antagonist 14, TRHR ag 1, TRHR PAM 33* and D1 agonist 3.
For COc1cccc(NC(=O)CCS(=O)(=O)c2ccc3c(c2)oc(=O)n3C)c1 the results were D1 PAM 2, D1 antagonist -30*!, TRHR ag 0, TRHR PAM 7 and D1 agonist 3.
COc1cc2c(cc1O)C(Cc1ccc(O)cc1)NCC2 (stereo not drawn) was read as D1 PAM -12, D1 antagonist -76*, TRHR ag 0, TRHR PAM 1 and D1 agonist -1.
Cc1ccccc1CCNC(=O)C1CCCN(c2cnccn2)C1 (stereo not drawn) was read as D1 PAM 0, D1 antagonist 4, TRHR ag 0, TRHR PAM -6 and D1 agonist -1.
Screening Cc1cc(C)n(-c2ccc(NC(=O)C3CCN(Cc4cnc(C)s4)CC3)cc2)n1 returned D1 PAM -1, D1 antagonist 3, TRHR ag 0, TRHR PAM 1 and D1 agonist 1.
`Cc1ccc2c(=O)cc(C(=O)Nc3ccc(S(=O)(=O)N4CCCCCC4)cc3)oc2c1` gave D1 PAM 0, D1 antagonist 9, TRHR ag 0, TRHR PAM 9 and D1 agonist 0.
`Cc1nc(CC(=O)Nc2ccc(C(N)=O)cc2)cs1` gave D1 PAM -1, D1 antagonist -3, TRHR ag 1, TRHR PAM 2 and D1 agonist -1.
For Cc1ccc(CNC(=O)C2CCC(=O)N(CCc3cccc(F)c3)C2)cc1 (stereo not drawn) the results were D1 PAM -11, D1 antagonist -43*, TRHR ag -1, TRHR PAM -3 and D1 agonist 2.
Cc1nc(N2CCc3ccccc3C2)[nH]c(=O)c1Cc1ccccc1 was read as D1 PAM -6, D1 antagonist -44*, TRHR ag -2, TRHR PAM 1 and D1 agonist 3.
Screening COc1ccc(CNS(=O)(=O)c2cc3c(cc2Cl)N(C(C)=O)CCO3)cc1 returned D1 PAM -2, D1 antagonist -6, TRHR ag 1, TRHR PAM 13 and D1 agonist -1.
For CCOC(=O)c1c(C)[nH]c(C)c1S(=O)(=O)N1CCC(C(=O)N2CCN(c3cccc(C)c3C)CC2)CC1 the results were D1 PAM -2, D1 antagonist 8, TRHR ag -1, TRHR PAM -2 and D1 agonist 5.
CCCCCCCN1C(Nc2ccccc2)=NC[C@@H]1C was read as D1 PAM -10, D1 antagonist -5, TRHR ag 0, TRHR PAM 4 and D1 agonist 18.
For Cc1ccc(S(=O)(=O)N2CCOCC2)cc1C(=O)OCCOc1cccc(Cl)c1 the results were D1 PAM 2, D1 antagonist -15, TRHR ag 0, TRHR PAM 10 and D1 agonist 31*.
O=C(O)/C=C/c1ccc([N+](=O)[O-])o1 was read as D1 PAM 0, D1 antagonist 0, TRHR ag 2, TRHR PAM -1 and D1 agonist 0.
`COc1ccc2cc(C(=O)N/N=C/c3sc4ccccc4c3O)ccc2c1` gave D1 PAM -8, D1 antagonist -3, TRHR ag 33*, TRHR PAM -1 and D1 agonist 108*.
`Cc1cc2c(s1)c1c(n2C)C(=O)N(Cc2ccccc2F)C1` gave D1 PAM 1, D1 antagonist -11, TRHR ag 0, TRHR PAM 4 and D1 agonist 0.
`COc1ccc(OC)c(NC(=O)c2nc(S(=O)(=O)Cc3ccc(F)cc3)ncc2Cl)c1` gave D1 PAM 1, D1 antagonist -35*, TRHR ag -1, TRHR PAM -4 and D1 agonist 4.
Cc1ccccc1CS(=O)(=O)CCC(=O)NCCCN1CCOCC1 was read as D1 PAM 0, D1 antagonist -44*, TRHR ag -1, TRHR PAM -5 and D1 agonist 0.
CCOC(=O)N1CCc2c(sc3c2c(=O)n(CCc2ccccc2)c(=O)n3Cc2c(F)cccc2Cl)C1 was read as D1 PAM 0, D1 antagonist 8, TRHR ag 0, TRHR PAM -1 and D1 agonist 1.
Cc1n[nH]c(C)c1S(=O)(=O)N1CCCC(C(=O)N2CCN(c3ccc(Cl)cc3)CC2)C1 (stereo not drawn) was read as D1 PAM -7, D1 antagonist -48*, TRHR ag 0, TRHR PAM 6 and D1 agonist 19.
`O=C(CN(Cc1ccccc1)C(=O)c1csnn1)NCc1ccccc1` gave D1 PAM -7, D1 antagonist -67*, TRHR ag -1, TRHR PAM -1 and D1 agonist 0.
For Cc1cc(C)c2c(=O)nc(SCc3ccccc3C)n(C3CC3)c2n1 the results were D1 PAM -1, D1 antagonist 2, TRHR ag 0, TRHR PAM 2 and D1 agonist 0.

Compound activity: PubChem, National Center for Advancing Translational Sciences (NCATS)
